Laboratory results taken from the supplement of paper PMC11732987, “Enantioselective OTUD7B fragment discovery through chemoproteomics screening and high-throughput optimisation” (Communications Chemistry, 2025).

Key:
Test in all cases: log2 ratio of Biotin-Ahx-Ub-VS probe labelling (fragment/DMSO); higher = less target engagement (more negative = stronger competition), active = hit call of the paper (q ≤ 0.05, log2 ratio ≤ -1)
Conditions in all cases: compound concentration: 200 uM; treatment time: 3 h
UniProt O00507 = target: UniProt O00507
Summary of the method: (§1)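 Labelled DUBs were enriched with NeutrAvidin, digested with LysC and trypsin, and run by diaPASEF LC-MS/MS. The labelling used Biotin-Ahx-Ub-VS at 0.5 µM final for 1 h on HEK293T lysate (495 µg per sample) previously treated in triplicate with fragment at 200 µM or vehicle for 3 h. Values are average log2 fragment/vehicle ratios by unpaired t-test on global-median-normalised Spectronaut quantities of proteins with ≥2 unique peptides.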

UniProt P51784 = target: UniProt P51784
Summary of the method: as §1

UniProt Q5T2D3 = target: T1, UniProt Q5T2D3
T1 sequence (whole entry): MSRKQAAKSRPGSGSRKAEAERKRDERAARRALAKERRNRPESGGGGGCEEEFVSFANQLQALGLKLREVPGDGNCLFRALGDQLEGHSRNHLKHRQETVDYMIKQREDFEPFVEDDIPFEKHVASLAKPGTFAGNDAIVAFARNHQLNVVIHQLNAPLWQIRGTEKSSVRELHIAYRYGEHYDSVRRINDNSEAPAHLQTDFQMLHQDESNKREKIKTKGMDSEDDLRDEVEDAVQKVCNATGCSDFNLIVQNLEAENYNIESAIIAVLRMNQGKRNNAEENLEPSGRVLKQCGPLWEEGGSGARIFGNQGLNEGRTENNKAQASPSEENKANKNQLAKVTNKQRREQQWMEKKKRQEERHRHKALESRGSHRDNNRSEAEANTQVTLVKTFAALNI
Summary of the method: as §1

UniProt Q8TE49 = target: T2, UniProt Q8TE49
T2 sequence (whole entry): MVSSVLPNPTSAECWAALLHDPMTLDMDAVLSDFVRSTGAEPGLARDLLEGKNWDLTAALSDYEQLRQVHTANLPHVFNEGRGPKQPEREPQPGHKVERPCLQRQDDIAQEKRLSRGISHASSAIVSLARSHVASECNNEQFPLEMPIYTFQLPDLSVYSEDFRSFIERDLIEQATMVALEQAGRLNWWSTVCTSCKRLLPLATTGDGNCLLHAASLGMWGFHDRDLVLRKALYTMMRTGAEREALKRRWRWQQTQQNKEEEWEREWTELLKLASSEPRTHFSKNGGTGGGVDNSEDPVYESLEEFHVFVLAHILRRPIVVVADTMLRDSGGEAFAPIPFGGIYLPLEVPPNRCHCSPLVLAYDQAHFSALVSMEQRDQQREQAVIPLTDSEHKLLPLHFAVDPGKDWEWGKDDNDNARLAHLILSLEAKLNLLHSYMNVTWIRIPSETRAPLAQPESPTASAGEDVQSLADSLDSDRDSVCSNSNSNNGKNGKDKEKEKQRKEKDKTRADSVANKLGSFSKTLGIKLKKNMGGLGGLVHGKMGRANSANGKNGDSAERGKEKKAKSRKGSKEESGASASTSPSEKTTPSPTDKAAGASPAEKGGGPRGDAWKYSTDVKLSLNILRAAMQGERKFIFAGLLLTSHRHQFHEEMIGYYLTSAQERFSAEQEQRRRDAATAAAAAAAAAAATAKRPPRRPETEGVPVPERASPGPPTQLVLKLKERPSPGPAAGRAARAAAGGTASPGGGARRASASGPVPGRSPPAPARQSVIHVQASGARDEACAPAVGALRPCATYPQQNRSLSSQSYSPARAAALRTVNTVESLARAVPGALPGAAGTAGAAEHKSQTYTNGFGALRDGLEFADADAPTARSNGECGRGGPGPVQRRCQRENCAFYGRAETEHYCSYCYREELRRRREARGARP
Summary of the method: as §1

UniProt Q9P2H5 = target: T3, UniProt Q9P2H5
T3 sequence (whole entry): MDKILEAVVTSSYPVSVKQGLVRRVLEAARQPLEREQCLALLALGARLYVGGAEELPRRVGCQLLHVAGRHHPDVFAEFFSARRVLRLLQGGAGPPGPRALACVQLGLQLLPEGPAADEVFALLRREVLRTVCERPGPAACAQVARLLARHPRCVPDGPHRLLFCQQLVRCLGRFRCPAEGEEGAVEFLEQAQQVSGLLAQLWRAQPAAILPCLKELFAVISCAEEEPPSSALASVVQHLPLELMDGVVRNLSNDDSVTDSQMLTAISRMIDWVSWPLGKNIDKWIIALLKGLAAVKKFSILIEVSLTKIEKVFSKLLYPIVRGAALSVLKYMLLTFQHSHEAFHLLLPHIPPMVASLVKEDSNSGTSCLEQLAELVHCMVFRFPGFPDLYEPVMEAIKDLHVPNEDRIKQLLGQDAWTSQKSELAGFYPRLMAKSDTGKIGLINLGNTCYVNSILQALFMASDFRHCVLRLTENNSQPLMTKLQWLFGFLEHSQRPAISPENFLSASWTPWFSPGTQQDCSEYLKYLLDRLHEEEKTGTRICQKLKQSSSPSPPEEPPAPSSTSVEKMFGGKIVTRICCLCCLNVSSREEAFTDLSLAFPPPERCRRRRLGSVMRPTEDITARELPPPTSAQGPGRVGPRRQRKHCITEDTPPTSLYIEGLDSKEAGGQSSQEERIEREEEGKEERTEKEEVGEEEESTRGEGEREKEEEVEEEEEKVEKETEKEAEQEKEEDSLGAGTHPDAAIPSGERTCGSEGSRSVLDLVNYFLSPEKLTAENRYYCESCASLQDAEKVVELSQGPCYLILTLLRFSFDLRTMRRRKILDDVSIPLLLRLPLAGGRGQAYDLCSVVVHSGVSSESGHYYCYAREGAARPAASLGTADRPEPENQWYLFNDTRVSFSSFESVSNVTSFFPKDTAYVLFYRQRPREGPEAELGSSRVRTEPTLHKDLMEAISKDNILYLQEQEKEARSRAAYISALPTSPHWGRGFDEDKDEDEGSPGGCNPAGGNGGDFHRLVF
Summary of the method: as §1

UniProt Q9UGI0 = target: T4, UniProt Q9UGI0
T4 sequence (whole entry): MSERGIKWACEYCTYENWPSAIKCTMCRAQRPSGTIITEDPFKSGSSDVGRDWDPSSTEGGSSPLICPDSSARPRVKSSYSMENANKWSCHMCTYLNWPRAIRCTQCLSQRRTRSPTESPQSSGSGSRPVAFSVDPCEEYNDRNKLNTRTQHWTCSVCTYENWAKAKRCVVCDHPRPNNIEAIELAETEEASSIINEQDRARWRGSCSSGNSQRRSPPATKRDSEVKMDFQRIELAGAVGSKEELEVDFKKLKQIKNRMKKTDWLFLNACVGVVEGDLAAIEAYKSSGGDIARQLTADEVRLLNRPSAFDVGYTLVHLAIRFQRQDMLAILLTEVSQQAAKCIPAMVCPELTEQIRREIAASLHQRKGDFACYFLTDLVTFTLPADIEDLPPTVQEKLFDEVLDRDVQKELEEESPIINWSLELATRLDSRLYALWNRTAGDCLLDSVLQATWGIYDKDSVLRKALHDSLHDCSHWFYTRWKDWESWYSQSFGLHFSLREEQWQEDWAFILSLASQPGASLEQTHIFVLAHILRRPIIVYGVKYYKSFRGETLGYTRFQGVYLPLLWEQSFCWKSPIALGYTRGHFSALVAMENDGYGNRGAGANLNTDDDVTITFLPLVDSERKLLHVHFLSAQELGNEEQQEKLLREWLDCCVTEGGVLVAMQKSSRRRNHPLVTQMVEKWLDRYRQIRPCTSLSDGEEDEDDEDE
Summary of the method: as §1

YOD1 = target: T5, YOD1 (UniProt Q5VVQ6)
T5 sequence (whole entry): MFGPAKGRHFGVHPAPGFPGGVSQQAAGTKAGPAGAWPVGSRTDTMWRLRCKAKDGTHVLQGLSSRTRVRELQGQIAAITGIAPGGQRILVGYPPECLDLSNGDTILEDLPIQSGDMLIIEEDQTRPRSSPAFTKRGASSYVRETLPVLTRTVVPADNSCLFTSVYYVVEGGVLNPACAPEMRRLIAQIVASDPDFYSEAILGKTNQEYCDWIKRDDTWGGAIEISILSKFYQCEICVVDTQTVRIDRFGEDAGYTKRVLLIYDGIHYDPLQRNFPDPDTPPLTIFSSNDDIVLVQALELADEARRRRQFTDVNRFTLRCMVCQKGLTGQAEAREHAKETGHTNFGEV
Summary of the method: as §1

Measured: log2 ratio of Biotin-Ahx-Ub-VS probe labelling

UniProt P51784, sequence (P51784 whole entry): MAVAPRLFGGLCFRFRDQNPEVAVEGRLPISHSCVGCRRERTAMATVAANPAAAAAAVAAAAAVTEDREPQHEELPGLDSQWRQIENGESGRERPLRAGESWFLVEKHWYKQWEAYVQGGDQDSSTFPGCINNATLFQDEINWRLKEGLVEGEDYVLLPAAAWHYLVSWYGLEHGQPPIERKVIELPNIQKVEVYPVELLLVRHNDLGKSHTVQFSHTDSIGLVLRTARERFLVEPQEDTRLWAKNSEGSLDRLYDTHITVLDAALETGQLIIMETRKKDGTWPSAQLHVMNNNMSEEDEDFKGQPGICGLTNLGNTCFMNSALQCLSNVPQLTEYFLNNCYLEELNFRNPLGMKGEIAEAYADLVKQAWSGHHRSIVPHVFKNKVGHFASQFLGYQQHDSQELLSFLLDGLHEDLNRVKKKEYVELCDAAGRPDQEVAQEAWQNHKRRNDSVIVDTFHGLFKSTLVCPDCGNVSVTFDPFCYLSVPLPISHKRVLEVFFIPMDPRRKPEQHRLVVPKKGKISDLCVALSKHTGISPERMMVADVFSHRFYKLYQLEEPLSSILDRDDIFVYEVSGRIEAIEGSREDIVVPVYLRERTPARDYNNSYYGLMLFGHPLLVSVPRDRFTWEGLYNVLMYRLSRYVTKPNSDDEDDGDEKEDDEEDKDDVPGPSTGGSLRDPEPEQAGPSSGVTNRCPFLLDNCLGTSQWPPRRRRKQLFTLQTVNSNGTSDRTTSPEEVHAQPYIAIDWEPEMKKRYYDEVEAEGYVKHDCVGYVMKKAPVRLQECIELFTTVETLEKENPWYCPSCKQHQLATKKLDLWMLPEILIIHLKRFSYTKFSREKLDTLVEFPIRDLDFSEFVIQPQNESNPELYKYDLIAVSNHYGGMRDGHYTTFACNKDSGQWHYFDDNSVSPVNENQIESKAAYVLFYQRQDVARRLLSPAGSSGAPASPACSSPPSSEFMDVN
UniProt O00507, sequence (O00507 whole entry, the tested form may be a part): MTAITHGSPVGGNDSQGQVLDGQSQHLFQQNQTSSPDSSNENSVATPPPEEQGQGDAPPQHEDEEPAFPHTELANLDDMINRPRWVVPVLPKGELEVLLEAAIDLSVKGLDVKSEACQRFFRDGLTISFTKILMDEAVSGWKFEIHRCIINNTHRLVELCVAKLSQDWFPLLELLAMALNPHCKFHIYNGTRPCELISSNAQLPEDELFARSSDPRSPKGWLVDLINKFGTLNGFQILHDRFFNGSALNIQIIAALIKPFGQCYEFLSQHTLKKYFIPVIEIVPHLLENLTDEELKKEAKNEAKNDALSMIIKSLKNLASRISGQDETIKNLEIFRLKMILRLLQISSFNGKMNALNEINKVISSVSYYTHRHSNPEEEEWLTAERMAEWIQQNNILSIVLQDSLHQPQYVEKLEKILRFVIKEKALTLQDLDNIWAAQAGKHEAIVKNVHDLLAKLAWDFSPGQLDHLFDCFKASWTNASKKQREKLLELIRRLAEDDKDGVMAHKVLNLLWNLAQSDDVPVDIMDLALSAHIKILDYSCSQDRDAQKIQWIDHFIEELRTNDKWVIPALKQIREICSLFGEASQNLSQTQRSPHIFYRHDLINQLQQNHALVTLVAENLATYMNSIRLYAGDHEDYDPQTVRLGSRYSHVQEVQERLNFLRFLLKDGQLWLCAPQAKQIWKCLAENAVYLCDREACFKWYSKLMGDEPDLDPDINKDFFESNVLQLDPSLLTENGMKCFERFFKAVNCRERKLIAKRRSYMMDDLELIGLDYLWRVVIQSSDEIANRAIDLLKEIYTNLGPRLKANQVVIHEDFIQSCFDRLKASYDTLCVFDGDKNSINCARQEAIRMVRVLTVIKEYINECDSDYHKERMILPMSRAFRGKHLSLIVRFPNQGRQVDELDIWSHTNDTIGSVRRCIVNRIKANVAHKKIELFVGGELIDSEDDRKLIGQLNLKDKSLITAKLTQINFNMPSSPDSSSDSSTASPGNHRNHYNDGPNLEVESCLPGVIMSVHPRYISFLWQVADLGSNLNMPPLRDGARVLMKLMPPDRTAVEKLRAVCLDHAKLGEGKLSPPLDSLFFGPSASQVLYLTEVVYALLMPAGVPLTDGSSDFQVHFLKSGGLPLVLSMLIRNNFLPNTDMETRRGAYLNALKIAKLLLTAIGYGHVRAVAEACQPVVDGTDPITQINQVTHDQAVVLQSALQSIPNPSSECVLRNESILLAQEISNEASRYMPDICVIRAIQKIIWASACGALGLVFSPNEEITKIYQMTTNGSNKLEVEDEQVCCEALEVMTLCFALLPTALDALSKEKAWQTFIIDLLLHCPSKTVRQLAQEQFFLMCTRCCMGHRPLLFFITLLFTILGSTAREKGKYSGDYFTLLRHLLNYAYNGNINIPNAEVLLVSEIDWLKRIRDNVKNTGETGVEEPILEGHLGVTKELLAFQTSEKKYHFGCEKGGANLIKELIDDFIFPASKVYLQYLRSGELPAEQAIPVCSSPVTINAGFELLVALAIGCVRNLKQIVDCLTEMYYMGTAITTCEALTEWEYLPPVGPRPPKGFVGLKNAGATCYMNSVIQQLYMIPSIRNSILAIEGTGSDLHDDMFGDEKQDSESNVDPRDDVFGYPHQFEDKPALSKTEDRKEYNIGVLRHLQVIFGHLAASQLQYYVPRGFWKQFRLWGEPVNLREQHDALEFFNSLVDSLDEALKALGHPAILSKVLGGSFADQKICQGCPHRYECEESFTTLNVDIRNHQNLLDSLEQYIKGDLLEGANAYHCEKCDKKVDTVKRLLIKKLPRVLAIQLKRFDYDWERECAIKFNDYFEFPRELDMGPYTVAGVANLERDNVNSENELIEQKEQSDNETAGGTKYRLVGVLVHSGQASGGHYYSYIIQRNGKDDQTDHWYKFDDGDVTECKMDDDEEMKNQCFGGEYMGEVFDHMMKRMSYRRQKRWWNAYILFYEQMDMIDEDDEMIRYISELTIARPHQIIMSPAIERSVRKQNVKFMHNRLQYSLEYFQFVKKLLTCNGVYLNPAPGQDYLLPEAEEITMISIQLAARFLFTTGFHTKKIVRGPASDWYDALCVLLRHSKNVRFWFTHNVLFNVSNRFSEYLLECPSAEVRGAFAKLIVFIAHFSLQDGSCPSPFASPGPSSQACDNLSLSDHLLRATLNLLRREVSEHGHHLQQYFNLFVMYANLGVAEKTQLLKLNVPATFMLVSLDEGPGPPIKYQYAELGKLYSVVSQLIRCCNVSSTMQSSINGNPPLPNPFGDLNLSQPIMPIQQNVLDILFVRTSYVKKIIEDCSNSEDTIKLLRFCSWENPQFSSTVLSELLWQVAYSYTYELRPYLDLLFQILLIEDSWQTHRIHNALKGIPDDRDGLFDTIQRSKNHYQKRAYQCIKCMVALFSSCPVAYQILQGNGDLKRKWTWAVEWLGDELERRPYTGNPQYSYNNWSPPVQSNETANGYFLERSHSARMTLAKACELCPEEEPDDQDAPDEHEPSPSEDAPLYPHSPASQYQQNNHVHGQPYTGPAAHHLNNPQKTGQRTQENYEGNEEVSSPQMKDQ

O=C(CCl)Nc1ccc(N2CCCC2=O)cc1
inactive: UniProt O00507 -0.208 | UniProt P51784 0.297 | UniProt Q5T2D3 0.165 | UniProt Q8TE49 0.0701 | UniProt Q9P2H5 0.00543 | UniProt Q9UGI0 -0.752 | YOD1 0.137

O=C(CCl)NC(Cn1ccccc1=O)c1ccccc1 (centres undefined)
inactive: UniProt O00507 0.0241 | UniProt P51784 0.0376 | UniProt Q5T2D3 0.0727 | UniProt Q8TE49 -0.0581 | UniProt Q9P2H5 0.148 | UniProt Q9UGI0 -0.146 | YOD1 0.00589

Cc1cccc(C)c1NC(=O)CCl
inactive: UniProt O00507 -0.138 | UniProt P51784 -0.081 | UniProt Q5T2D3 -0.377 | UniProt Q8TE49 -0.358 | UniProt Q9P2H5 -0.0602 | UniProt Q9UGI0 -0.323 | YOD1 -0.344

O=C(CCl)N1CCOCCC1c1ccccc1 (centres undefined)
inactive: UniProt O00507 -0.114 | UniProt P51784 0.0584 | UniProt Q5T2D3 -0.173 | UniProt Q8TE49 -0.54 | UniProt Q9P2H5 -0.305 | UniProt Q9UGI0 -0.25 | YOD1 0.199

O=C(CCl)NCCc1cccc2ccccc12
inactive: UniProt O00507 0.608 | UniProt P51784 0.159 | UniProt Q5T2D3 -0.0259 | UniProt Q8TE49 -0.28 | UniProt Q9P2H5 0.0801 | UniProt Q9UGI0 0.238 | YOD1 0.263

CNC(=O)Cn1cc(NC(=O)CCl)cn1
inactive: UniProt O00507 -0.146 | UniProt P51784 -0.115 | UniProt Q5T2D3 -0.427 | UniProt Q8TE49 -0.553 | UniProt Q9P2H5 -0.256 | YOD1 -0.252
active: UniProt Q9UGI0 -1.09

CS(=O)(=O)c1ccc(CNC(=O)CCl)cc1
inactive: UniProt O00507 -0.143 | UniProt P51784 -0.0799 | UniProt Q5T2D3 -0.383 | UniProt Q8TE49 -0.563 | UniProt Q9P2H5 0.0147 | UniProt Q9UGI0 -0.189 | YOD1 -0.172

CCC1c2ccsc2CCN1C(=O)CCl (centres undefined)
inactive: UniProt O00507 -0.266 | UniProt P51784 -0.306 | UniProt Q5T2D3 -0.0335 | UniProt Q8TE49 -0.771 | UniProt Q9P2H5 -0.118 | UniProt Q9UGI0 -0.444 | YOD1 -0.026

O=C(CCl)N1CCc2sccc2C1
active: UniProt Q8TE49 -1.18 | UniProt Q9UGI0 -1.9
inactive: UniProt O00507 -0.0149 | UniProt P51784 -0.207 | UniProt Q5T2D3 -0.075 | UniProt Q9P2H5 -0.371 | YOD1 -0.00804

Cc1cccc(NC(=O)[C@@H]2CCCN2C(=O)CCl)n1
inactive: UniProt O00507 -0.299 | UniProt P51784 -0.00908 | UniProt Q5T2D3 -0.366 | UniProt Q8TE49 -0.721 | UniProt Q9P2H5 -0.312 | UniProt Q9UGI0 -0.3 | YOD1 -0.432

Cc1cc(NC(=O)CCl)n(-c2ccccc2)n1
inactive: UniProt O00507 0.159 | UniProt P51784 -0.0134 | UniProt Q5T2D3 0.000838 | UniProt Q8TE49 -0.548 | UniProt Q9P2H5 -0.36 | UniProt Q9UGI0 -0.672 | YOD1 0.179

Cc1n[nH]c(=O)c2c(NC(=O)CCl)oc(C)c12
inactive: UniProt O00507 0.347 | UniProt P51784 0.0686 | UniProt Q5T2D3 -0.674 | UniProt Q8TE49 -0.575 | UniProt Q9P2H5 -0.144 | UniProt Q9UGI0 0.264 | YOD1 0.238

O=C(CCl)Nc1cccc(C(=O)N2CCSCC2)c1
inactive: UniProt O00507 -0.587 | UniProt P51784 -0.172 | UniProt Q5T2D3 -0.17 | UniProt Q8TE49 -0.399 | UniProt Q9P2H5 0.0593 | UniProt Q9UGI0 -0.309 | YOD1 -0.58

O=C(CCl)NCc1ccc2c(c1)OCO2
inactive: UniProt O00507 0.0979 | UniProt P51784 0.0895 | UniProt Q5T2D3 -0.281 | UniProt Q8TE49 -0.708 | UniProt Q9P2H5 -0.288 | UniProt Q9UGI0 -0.607 | YOD1 0.157

Cc1ncsc1CCNC(=O)CCl
inactive: UniProt O00507 0.115 | UniProt P51784 0.269 | UniProt Q5T2D3 -0.0368 | UniProt Q8TE49 -0.0765 | UniProt Q9P2H5 -0.0174 | UniProt Q9UGI0 -0.0599 | YOD1 0.0977

O=C(CCl)N1CCC[C@@H]1c1ccon1
inactive: UniProt O00507 -0.592 | UniProt P51784 -0.16 | UniProt Q5T2D3 -0.395 | UniProt Q8TE49 -0.398 | UniProt Q9P2H5 -0.248 | UniProt Q9UGI0 -0.626 | YOD1 -0.749

CN(CCC(O)c1ccc(Br)cc1)C(=O)CCl (centres undefined)
inactive: UniProt O00507 -0.198 | UniProt P51784 -0.124 | UniProt Q5T2D3 -0.111 | UniProt Q9P2H5 -0.328 | UniProt Q9UGI0 -0.555 | YOD1 0.00847
active: UniProt Q8TE49 -1.29
